# Source: paper PMC7862700, “An all-to-all approach to the identification of sequence-specific readers for epigenetic DNA modifications on cytosine”
# Columns and labels:
# Assay in all cases: DAPPL (digital affinity profiling via proximity ligation, sequencing); 10 mM Tris-HCl pH 7.5, 50 mM NaCl, 1 mM DTT, 4% glycerol, room temperature, 30 min; GST-TFs on glutathione beads, 16-mer random dsDNA library, 0.1% formaldehyde crosslink after washing; high values mean tight binding
# Details in all cases: protein: recombinant; tags: N-terminal GST; dsDNA, one strand shown
# FLI1 = target: T1, FLI1 (Homo sapiens, UniProt Q01543 1-452)
# T1 sequence: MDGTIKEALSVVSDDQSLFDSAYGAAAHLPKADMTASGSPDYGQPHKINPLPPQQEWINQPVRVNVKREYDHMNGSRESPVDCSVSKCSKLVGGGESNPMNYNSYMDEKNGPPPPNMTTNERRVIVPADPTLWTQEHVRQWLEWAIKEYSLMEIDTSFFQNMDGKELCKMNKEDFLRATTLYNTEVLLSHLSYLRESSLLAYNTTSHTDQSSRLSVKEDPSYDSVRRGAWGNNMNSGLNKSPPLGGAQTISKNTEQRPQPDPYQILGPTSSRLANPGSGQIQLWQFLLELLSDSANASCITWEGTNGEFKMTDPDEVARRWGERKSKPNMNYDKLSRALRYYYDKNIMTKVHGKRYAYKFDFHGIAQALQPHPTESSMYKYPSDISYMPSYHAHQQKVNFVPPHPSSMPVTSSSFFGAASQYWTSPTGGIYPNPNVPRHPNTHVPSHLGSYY
# In short: (§1)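 GST fusions of human transcription factors were expressed in yeast and captured with glutathione beads. Once given DNA barcodes and pooled alongside a tag-only sample, they were incubated for 30 min at room temperature with 200 nmole of a random double-stranded 16-mer DNA library in Tris/NaCl/DTT/glycerol buffer, then washed, crosslinked (0.1% formaldehyde), proximity-ligated, PCR-amplified and sequenced on an Illumina NextSeq500. The binding signal of each hexamer is its read frequency for a factor divided by its frequency for the tag-only sample.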
# ELK1 = target: T2, ELK1 (Homo sapiens, UniProt P19419 1-428)
# T2 sequence: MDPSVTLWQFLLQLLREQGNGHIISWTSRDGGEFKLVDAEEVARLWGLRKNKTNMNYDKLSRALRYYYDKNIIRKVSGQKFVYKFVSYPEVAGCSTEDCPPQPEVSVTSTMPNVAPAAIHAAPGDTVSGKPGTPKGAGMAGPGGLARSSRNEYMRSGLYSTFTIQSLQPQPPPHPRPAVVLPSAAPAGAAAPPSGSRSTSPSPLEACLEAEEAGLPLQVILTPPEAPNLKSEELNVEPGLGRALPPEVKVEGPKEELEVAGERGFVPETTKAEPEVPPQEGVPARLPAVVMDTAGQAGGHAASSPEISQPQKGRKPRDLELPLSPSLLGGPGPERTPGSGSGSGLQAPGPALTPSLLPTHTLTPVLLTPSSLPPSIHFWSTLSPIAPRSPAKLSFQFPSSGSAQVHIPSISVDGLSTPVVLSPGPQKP
# In short: as §1
# GABPA = target: T3, GABPA (Homo sapiens, UniProt Q06546 1-454)
# T3 sequence: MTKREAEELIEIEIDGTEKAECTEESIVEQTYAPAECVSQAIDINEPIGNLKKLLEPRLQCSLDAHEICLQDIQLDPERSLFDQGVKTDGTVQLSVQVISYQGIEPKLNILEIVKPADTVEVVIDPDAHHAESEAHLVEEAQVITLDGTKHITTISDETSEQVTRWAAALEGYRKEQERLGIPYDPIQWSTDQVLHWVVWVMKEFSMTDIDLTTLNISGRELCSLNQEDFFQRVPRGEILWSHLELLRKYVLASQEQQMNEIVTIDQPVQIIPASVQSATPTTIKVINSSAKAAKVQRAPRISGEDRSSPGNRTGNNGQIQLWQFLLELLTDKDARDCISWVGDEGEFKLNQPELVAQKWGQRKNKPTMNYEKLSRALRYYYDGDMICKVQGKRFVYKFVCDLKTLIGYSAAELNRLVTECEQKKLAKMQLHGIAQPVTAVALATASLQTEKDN
# In short: as §1
# ERG = target: T4, ERG (Homo sapiens, UniProt P11308 1-479)
# T4 sequence: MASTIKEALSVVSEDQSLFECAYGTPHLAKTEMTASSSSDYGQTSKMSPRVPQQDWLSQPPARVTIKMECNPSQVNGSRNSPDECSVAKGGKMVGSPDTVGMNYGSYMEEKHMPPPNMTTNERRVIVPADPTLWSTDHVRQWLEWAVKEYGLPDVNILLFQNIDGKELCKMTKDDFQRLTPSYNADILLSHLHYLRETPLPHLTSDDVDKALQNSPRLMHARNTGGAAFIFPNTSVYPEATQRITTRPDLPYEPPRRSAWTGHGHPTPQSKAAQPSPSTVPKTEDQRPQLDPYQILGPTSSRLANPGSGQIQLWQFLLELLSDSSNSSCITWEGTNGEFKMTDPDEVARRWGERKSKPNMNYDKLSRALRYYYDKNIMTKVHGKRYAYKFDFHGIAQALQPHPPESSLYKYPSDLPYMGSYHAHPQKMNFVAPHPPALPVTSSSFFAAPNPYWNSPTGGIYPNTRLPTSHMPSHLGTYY
# In short: as §1
# ELF1 = ELF1 (Homo sapiens, UniProt P32519 1-619)
# In short: as §1
# EHF = target: T5, EHF (Homo sapiens, UniProt Q9NZC4 1-300)
# T5 sequence: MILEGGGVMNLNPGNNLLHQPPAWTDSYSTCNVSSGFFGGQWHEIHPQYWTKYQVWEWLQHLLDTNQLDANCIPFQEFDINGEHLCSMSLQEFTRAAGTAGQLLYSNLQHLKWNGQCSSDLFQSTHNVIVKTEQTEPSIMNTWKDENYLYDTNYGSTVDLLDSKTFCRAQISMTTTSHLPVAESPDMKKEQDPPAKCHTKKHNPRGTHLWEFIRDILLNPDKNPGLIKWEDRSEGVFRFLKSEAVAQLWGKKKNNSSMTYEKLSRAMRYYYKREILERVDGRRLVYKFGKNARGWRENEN
# In short: as §1
# SPI1 = SPI1 (Homo sapiens, UniProt P17947 1-270)
# In short: as §1
# SPIB = SPIB (Homo sapiens, UniProt Q01892 1-262)
# In short: as §1
# ELK3 = target: T6, ELK3 (Homo sapiens, UniProt P41970 1-407)
# T6 sequence: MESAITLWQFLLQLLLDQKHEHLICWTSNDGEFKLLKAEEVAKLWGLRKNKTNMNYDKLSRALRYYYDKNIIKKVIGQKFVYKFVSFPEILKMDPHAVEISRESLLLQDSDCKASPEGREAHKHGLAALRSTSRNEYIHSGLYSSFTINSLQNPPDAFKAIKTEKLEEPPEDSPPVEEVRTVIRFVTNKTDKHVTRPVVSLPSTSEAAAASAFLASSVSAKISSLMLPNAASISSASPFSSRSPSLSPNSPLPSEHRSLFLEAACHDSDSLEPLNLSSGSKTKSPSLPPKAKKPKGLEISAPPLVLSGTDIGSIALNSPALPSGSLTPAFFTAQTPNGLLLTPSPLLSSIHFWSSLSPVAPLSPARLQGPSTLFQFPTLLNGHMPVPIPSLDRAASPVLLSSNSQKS
# In short: as §1
# Sequence of SPIB (Q01892 whole entry): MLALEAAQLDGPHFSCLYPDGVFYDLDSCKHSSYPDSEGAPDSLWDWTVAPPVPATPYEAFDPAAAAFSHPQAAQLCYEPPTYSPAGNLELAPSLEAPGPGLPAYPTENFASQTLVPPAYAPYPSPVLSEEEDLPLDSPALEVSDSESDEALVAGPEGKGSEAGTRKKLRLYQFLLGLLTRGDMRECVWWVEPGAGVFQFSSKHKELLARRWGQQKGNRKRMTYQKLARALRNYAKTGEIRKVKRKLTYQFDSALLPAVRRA
# Sequence of ELF1 (P32519 whole entry): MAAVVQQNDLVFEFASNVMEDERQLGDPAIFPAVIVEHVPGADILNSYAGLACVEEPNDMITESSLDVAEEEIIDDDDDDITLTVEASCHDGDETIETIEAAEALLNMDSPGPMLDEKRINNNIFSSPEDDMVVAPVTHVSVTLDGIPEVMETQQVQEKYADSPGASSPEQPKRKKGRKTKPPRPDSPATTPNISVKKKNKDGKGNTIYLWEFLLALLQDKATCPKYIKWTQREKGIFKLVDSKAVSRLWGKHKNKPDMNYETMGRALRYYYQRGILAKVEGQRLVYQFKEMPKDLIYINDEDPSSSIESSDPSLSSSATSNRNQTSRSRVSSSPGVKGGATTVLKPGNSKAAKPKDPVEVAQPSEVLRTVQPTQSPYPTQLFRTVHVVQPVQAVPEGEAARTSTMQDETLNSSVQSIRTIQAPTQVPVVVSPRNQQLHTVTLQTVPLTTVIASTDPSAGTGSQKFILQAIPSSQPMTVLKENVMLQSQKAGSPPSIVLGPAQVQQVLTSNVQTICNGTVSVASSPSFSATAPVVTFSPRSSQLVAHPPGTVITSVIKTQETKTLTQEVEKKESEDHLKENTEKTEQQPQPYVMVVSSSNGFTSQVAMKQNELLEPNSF
sequence,measurement,setting,value
TCCGGA,binding signal,FLI1,"2.58 fold enrichment (6-mer frequency, TF over GST control)"
same,binding signal,ELK1,"2.53 fold enrichment (6-mer frequency, TF over GST control)"
same,binding signal,GABPA,"2.37 fold enrichment (6-mer frequency, TF over GST control)"
same,binding signal,ERG,"3.19 fold enrichment (6-mer frequency, TF over GST control)"
same,binding signal,ELF1,"2.3 fold enrichment (6-mer frequency, TF over GST control)"
same,binding signal,EHF,"2.86 fold enrichment (6-mer frequency, TF over GST control)"
same,binding signal,SPI1,"2.39 fold enrichment (6-mer frequency, TF over GST control)"
same,binding signal,SPIB,"2.69 fold enrichment (6-mer frequency, TF over GST control)"
same,binding signal,ELK3,"2.67 fold enrichment (6-mer frequency, TF over GST control)"
